For 38 compounds, Potency, outcome and activity change, negative = cytotoxicity results are on record in PubChem BioAssay (NCATS).

The structures appear in SMILES notation. “And” between values parts separate entries of the source, which are not always exact repeats. Equal entries are not always repeated. Inconclusive results are not listed. A call without a number means that no potency is given here. The source made the active and inactive calls. Calls come from the whole dose curve; as a rule, active = well fitted inhibition curve with a large enough effect; inconclusive = small, poorly fitted or top-dose-only effect; inactive = flat fitted curve, though single readings scatter.
Potency is the fitted concentration of half-maximal effect.

The nature of the assay: P-glycoprotein substrates identified in KB-8-5-11 adenocarcinoma cell line, qHTS therapeutic library screen (AID 1346987). Note: nearly all actives have a fitted effect of over 65% in size. To be noted: KB-8-5-11 (P-gp overexpressing) viability, CellTiter-Glo, 72 h; series mostly up to 44.5 µM. Put shortly:
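P-gp-mediated resistance screen: KB-8-5-11 cells treated 72 h with compounds in dose-response. CellTiter-Glo viability.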
Regarding `C=C(C(=O)O)[C@@H]1CC[C@@]2(C)CC[C@H](O)[C@@]2(C(C)=O)C1`, the Potency result is “inactive”.
For `NC1CCCCN(c2c(F)cc3c(=O)c(C(=O)O)cn(C4CC4)c3c2Cl)C1` (stereo not drawn), the Potency entry was “inactive”.
On the same count and under the same terms, under `CCN(CC)Cc1ccc(C(=O)N(CCc2ccccc2OC)[C@@H]2CCNC2)cc1` stands “inactive”.
The same measure, in the same setting: next, `COc1cc(OC)c(/C=C/S(=O)(=O)Cc2ccc(OC)c(NCC(=O)O)c2)c(OC)c1`: 0.461 µM (active); `C=C(C(=O)OC)C1C(O)CC2(C)C(=O)CCC(O)(CO)C2C1O` (stereo not drawn): “inactive”.
For the compound `C[C@@H]1O[C@@H](O[C@H]2[C@H](O)[C@@H](O)[C@H](OC[C@H]3O[C@@H](OC(=O)[C@]45CCC(C)(C)C[C@H]4C4=CCC6[C@@]7(C)CC[C@H](O[C@@H]8OC[C@H](O)[C@H](O[C@@H]9O[C@H](CO)[C@@H](O)[C@H](O)[C@H]9O)[C@H]8O)[C@@](C)(CO)C7CC[C@@]6(C)[C@]4(C)CC5)[C@H](O)[C@@H](O)[C@@H]3O)O[C@@H]2CO)[C@H](O)[C@H](O)[C@H]1O` (stereo partly drawn), the outcome was “inactive [at 9.29 µM]”.
`C[C@@H]1COCCN1c1cc(C2(S(C)(=O)=O)CC2)nc(-c2cccc3[nH]ccc23)n1`: the Potency was 1.46 µM (active).
Still for that read-out and setting: next, `COc1cc2c(cc1OC)[C@@H]1[C@H](O)[C@@H](OC)C=C3CCN(C2)[C@H]31`: 5.7 µM (active); `COc1ccc(/C=C/C(=O)O[C@@H]2[C@@H](O)[C@H](C)O[C@@H](O[C@H]3[C@@H]4C=CO[C@@H](O[C@H]5O[C@@H](CO)[C@H](O)[C@@H](O)[C@@H]5O)[C@@H]4[C@@]4(CO)O[C@@H]34)[C@@H]2OC(C)=O)cc1`: “inactive”; `CC(=O)O[C@H]1C[C@@]2(C)[C@@H](CC[C@H]3[C@@]4(C)C=CC(=O)[C@@H](C)[C@@H]4[C@H](O)C(=O)[C@@]32C)/C1=C(/CCC=C(C)C)C(=O)O`: “inactive”.
Same read-out and setting: next, `CO[C@@H](C)Cn1c(=O)n(C)c2cnc3ccc(-c4cncc(C(C)(C)O)c4)cc3c21`: 0.651 µM (active).
On to `CC1(C)CCC2(C(=O)OC3OC(CO)C(O)C(O)C3O)CCC3(C)C(=CCC4C5(C)CCC(O)C(C)(C(=O)O)C5CCC43C)C2C1O` (stereo not drawn), for which the Potency result is “inactive”.
Same read-out and setting: next, `C[C@H]1O[C@@H](O[C@H]2CC[C@@]3(C)C(CC[C@]4(C)C3CC=C3C5CC(C)(C)CC[C@]5(C(=O)O)CC[C@]34C(=O)O)C2(C)C)[C@H](O)[C@@H](O)[C@@H]1O` (stereo partly drawn): “inactive”; `CC(=O)O[C@@H](CO[C@@H]1O[C@H](CO)[C@H](O)[C@H](O)[C@H]1O)[C@]1(C)C=C2CC[C@@H]3C(C)(C)[C@@H](O)CC[C@@]3(C)[C@@H]2CC1`: “inactive”.
Turning to `CC1(C)CC[C@]2(CO[C@@H]3O[C@H](CO)[C@@H](O)[C@H](O)[C@H]3O)[C@@H](O)C[C@]3(C)C(=CCC4[C@@]5(C)CC[C@H](O[C@@H]6O[C@H](CO[C@@H]7O[C@H](CO[C@@H]8OC[C@@H](O)[C@H](O)[C@H]8O)[C@@H](O)[C@H](O)[C@H]7O)[C@@H](O)[C@H](O)[C@H]6O)C(C)(C)C5CC[C@]43C)[C@@H]2C1` (stereo partly drawn), the activity change, negative = cytotoxicity was 1.76% [at 9.29 µM] (inactive).
On to `CCc1ccc(Cc2ccc3c(c2)[C@]2(OC3)O[C@H](CO)[C@@H](O)[C@H](O)[C@H]2O)cc1`, for which the Potency entry is “inactive”.
For the compound `CC(C)CN(C[C@@H](O)[C@H](Cc1ccccc1)NC(=O)O[C@@H]1CO[C@H]2OCC[C@H]21)S(=O)(=O)c1ccc(N)cc1`, the Potency entry was “inactive”.
`CC1CCC2(C(=O)O)CCC3(C)C(=CCC4C5(C)CCC(OC(=O)/C=C/c6ccccc6)C(C)(C)C5CCC43C)C2C1C` (stereo not drawn): the Potency entry was “inactive”.
For `C[C@@H]1O[C@@H](O[C@H]2[C@H](OC(=O)[C@]34CCC(C)(C)C[C@H]3C3=CCC5[C@@]6(C)C[C@H](O)[C@H](O[C@@H]7O[C@H](CO)[C@@H](O[C@H]8OC[C@](O)(CO)[C@H]8O)[C@H](O)[C@H]7O)[C@@](C)(CO)C6[C@H](O)C[C@@]5(C)[C@]3(C)C[C@H]4O)OC[C@H](O)[C@@H]2O)[C@H](O)[C@H](O)[C@H]1O[C@@H]1OC[C@@H](O)[C@H](O[C@@H]2OC[C@](O)(CO)[C@H]2O)[C@H]1O` (stereo partly drawn), the activity change, negative = cytotoxicity was 9.78% [at 9.29 µM] (inactive).
Take `Cc1cc(C)c(CNC(=O)c2cc(-c3ccc(CN4CCOCC4)cc3)cc3c2cnn3C2CCCC2)c(=O)[nH]1`: the Potency entry is “inactive”.
`CC1(C)CC[C@]2(C(=O)O)[C@H](O)C[C@]3(C)C(=CCC4[C@@]5(C)CC[C@H](O[C@@H]6O[C@H](CO[C@@H]7OC[C@H](O)[C@H](O)[C@H]7O[C@@H]7OC[C@@H](O)[C@H](O)[C@H]7O)[C@@H](O)[C@H](O)[C@H]6O[C@@H]6O[C@H](CO)[C@@H](O)[C@H](O)[C@H]6O)C(C)(C)C5CC[C@]43C)[C@@H]2C1` (stereo partly drawn): the activity change, negative = cytotoxicity is 6.47% [at 9.29 µM] (inactive).
On to `COc1cccc(-c2cc(NCc3ccc4c(c3)OCO4)nc(N)n2)c1`, for which the Potency was 0.164 µM (active).
As for `CC(C)=CCC[C@](C)(O[C@@H]1O[C@H](CO[C@@H]2O[C@H](CO)[C@@H](O)[C@H](O)[C@H]2O)[C@@H](O)[C@H](O)[C@H]1O)C1CC[C@]2(C)[C@@H]1[C@H](O)CC1[C@@]3(C)CC[C@H](O[C@@H]4O[C@H](CO)[C@@H](O)[C@H](O)[C@H]4O[C@@H]4O[C@H](CO)[C@@H](O)[C@H](O)[C@H]4O)C(C)(C)[C@@H]3CC[C@]12C` (stereo partly drawn), the activity change, negative = cytotoxicity is -1.53% [at 9.29 µM] (inactive).
Regarding `C[C@@]12CC[C@@H]3[C@@](CC[C@H]4[C@@]3(C)CCC[C@@]4(C)C(=O)O)(CC1=O)C2`, the Potency result is “inactive”.
With `CC1=CC(=O)CC2C1(O)CCC(C)C21CC(c2ccoc2)OC1=O` (stereo not drawn), the Potency result was “inactive”.
With `CC(C)=CCC/C(C)=C/Cc1ccc(O)c(C2OC(=O)c3cc(C(=O)O)cc(O)c32)c1O` (stereo not drawn), the Potency result was “inactive”.
Still for that read-out and setting: under `COc1cc(C)c(C(=O)Oc2cc(C)c(C(=O)Oc3cc(C)c(C(=O)NC(C)C(=O)O)c(O)c3)c(O[C@@H]3O[C@H](CO)[C@@H](O)[C@H](O)[C@H]3OC(C)=O)c2)c(OC)c1` (stereo partly drawn) stands “inactive”.
In the case of `COc1cccc(C(=O)N2CCN(C(=O)COc3cccc(C)c3)CC2)c1OC`, the Potency was 23.1 µM (active).
Same read-out and setting: under `COC(=O)C1=CO[C@@H](O[C@@H]2O[C@H](CO)[C@@H](O)[C@H](O)[C@H]2O)C2C1C(=O)C[C@H]2C` (stereo partly drawn) stands “inactive”.
As to `COc1cc(/C=C/CO)cc(OC)c1O[C@@H]1O[C@H](CO[C@@H]2O[C@H](CO)[C@@H](O)[C@H](O)[C@H]2O)[C@@H](O)[C@H](O)[C@H]1O`, the Potency entry is “inactive”.
On the same count and under the same terms, under `C=CC1(C)C=C2CCC3C(C)(C)C(O[C@@H]4O[C@@H](CO)[C@H](O)[C@H]4O)CCC3(C)C2CC1O[C@@H]1O[C@H](C)[C@H](O)[C@H](O)[C@H]1O` (stereo partly drawn) stands “inactive”.
On to `CCC(CC)C(=O)Nc1sc2c(c1C#N)CCC(C(C)(C)CC)C2` (stereo not drawn), for which the Potency entry was “inactive”.
Same read-out and setting: next, `COc1cc2nc(N3CCCC3)nc(NCCCCCN3CCCC3)c2cc1OC`: “inactive”.
Same read-out and setting: under `C[C@@]12C[C@]3(O)O[C@H](O1)[C@]1(COC(=O)c4ccccc4)[C@H]3C[C@@]12O[C@@H]1O[C@H](CO)[C@@H](O)[C@H](O)[C@H]1O` stands “inactive”.
The same measure, in the same setting: under `CCc1cccc(CC)c1NC(=O)c1nn(C)c2c1CCc1cnc(Nc3ccc(C(=O)NC4CCN(C)CC4)cc3OC(F)(F)F)nc1-2` stands 3.55 µM (active); under `CN1CCN(c2ccc(C(=O)Nc3n[nH]c4ccc(Cc5cc(F)cc(F)c5)cc34)c(NC3CCOCC3)c2)CC1`, 16.4 µM (active) and 13 µM (active); under `O=C1Nc2ccccc2C(O)(c2ccccc2)C1O` (stereo not drawn), “inactive”.
In the case of `CC1(C)CC2C(O)c3cocc3CC(C)(O)C2C1` (stereo not drawn), the Potency entry was “inactive”.
